Laboratory results from PubChem BioAssay (NCI).
About 83,000 compounds went through this panel and 20% of them were active in at least one assay; those are over-represented in the sample as a whole.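 Cells were grown in 96-well plates and exposed to the test compound at a single concentration for 48 hours; results are reported as percent growth, with values below 10 considered active.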 The source made the active and inactive calls.

Key:
Test in all cases: NCI-60 one-dose screen, 48 h (100 = growth as untreated, 0 = no growth, -100 = all killed)
Details in all cases: 10 µM unless noted
DU-145 prostate = test system: DU-145 prostate
K-562 leukemia = test system: K-562 leukemia
MALME-3M melanoma = test system: MALME-3M melanoma
MDA-MB-231 breast = test system: MDA-MB-231 breast
RXF 393 renal = test system: RXF 393 renal
SF-268 CNS = test system: SF-268 CNS
SF-295 CNS = test system: SF-295 CNS
SF-539 CNS = test system: SF-539 CNS
UACC-257 melanoma = test system: UACC-257 melanoma
M14 melanoma = test system: M14 melanoma
HCT-15 colon = test system: HCT-15 colon
HT29 colon = test system: HT29 colon
SNB-75 CNS = test system: SNB-75 CNS
SNB-19 CNS = test system: SNB-19 CNS
U251 CNS = test system: U251 CNS
PC-3 prostate = test system: PC-3 prostate
SK-MEL-5 melanoma = test system: SK-MEL-5 melanoma
UACC-62 melanoma = test system: UACC-62 melanoma
LOX IMVI melanoma = test system: LOX IMVI melanoma
SK-MEL-28 melanoma = test system: SK-MEL-28 melanoma

Measured: growth

N#CC(C#N)C(C#N)C#N
inactive: DU-145 prostate 112% | K-562 leukemia 105% | MALME-3M melanoma 114% | MDA-MB-231 breast 108% | RXF 393 renal 110% | SF-268 CNS 104% | SF-295 CNS 102% | SF-539 CNS 105% | UACC-257 melanoma 85.7% | M14 melanoma 99.7% | HCT-15 colon 103% | HT29 colon 97% | SNB-75 CNS 82% | SNB-19 CNS 114% | U251 CNS 93.6% | PC-3 prostate 90.4% | SK-MEL-5 melanoma 103% | UACC-62 melanoma 98.6% | LOX IMVI melanoma 104% | SK-MEL-28 melanoma 110%

CN1CCN(c2nc3scc(-c4ccccc4)c3c(=O)[nH]2)CC1
inactive: DU-145 prostate 103% | K-562 leukemia 95.9% | MALME-3M melanoma 86.4% | MDA-MB-231 breast 92% | RXF 393 renal 96.5% | SF-268 CNS 96.7% | SF-295 CNS 96.6% | SF-539 CNS 93.7% | UACC-257 melanoma 108% | M14 melanoma 97.6% | HCT-15 colon 104% | HT29 colon 96.7% | SNB-75 CNS 88.4% | SNB-19 CNS 96.5% | U251 CNS 99.4% | PC-3 prostate 92.9% | SK-MEL-5 melanoma 96.7% | UACC-62 melanoma 94.2% | LOX IMVI melanoma 95.9% | SK-MEL-28 melanoma 104%

O=C(O)C1C(c2ccccc2)c2ccccc2C(O)C1CO (stereo not given)
inactive: DU-145 prostate 136% | K-562 leukemia 111% | MALME-3M melanoma 146% | MDA-MB-231 breast 94.9% | RXF 393 renal 123% | SF-268 CNS 116% | SF-295 CNS 120% | SF-539 CNS 99.7% | UACC-257 melanoma 98.9% | M14 melanoma 99.5% | HCT-15 colon 98.2% | HT29 colon 106% | SNB-75 CNS 80.7% | SNB-19 CNS 99.8% | U251 CNS 105% | PC-3 prostate 91.5% | SK-MEL-5 melanoma 107% | UACC-62 melanoma 95.3% | LOX IMVI melanoma 103% | SK-MEL-28 melanoma 111%

CCCCN=C(N)c1ccc(OCCSCCOc2ccc(C(N)=NCCCC)cc2)cc1
active: SF-295 CNS -36.4%
inactive: DU-145 prostate 55.3% | K-562 leukemia 40.9% | MALME-3M melanoma 39.3% | MDA-MB-231 breast 58.7% | RXF 393 renal 92.6% | SF-268 CNS 35.6% | SF-539 CNS 55% | UACC-257 melanoma 39.9% | M14 melanoma 81.6% | HCT-15 colon 90.5% | HT29 colon 44% | SNB-75 CNS 65.7% | SNB-19 CNS 36.7% | U251 CNS 34.5% | PC-3 prostate 44.4% | SK-MEL-5 melanoma 22.6% | UACC-62 melanoma 58.3% | LOX IMVI melanoma 58.1% | SK-MEL-28 melanoma 69.6%

CSc1nc2nc3c(c(-c4ccc(C)cc4)c2c(=O)[nH]1)CN(C)C/C3=C\c1ccc(C)cc1
inactive: DU-145 prostate 99.4% | K-562 leukemia 103% | MALME-3M melanoma 120% | MDA-MB-231 breast 86.3% | RXF 393 renal 109% | SF-268 CNS 90.9% | SF-295 CNS 111% | SF-539 CNS 124% | UACC-257 melanoma 79.7% | M14 melanoma 104% | HCT-15 colon 116% | HT29 colon 103% | SNB-75 CNS 93% | SNB-19 CNS 97.3% | U251 CNS 91.2% | PC-3 prostate 98.5% | SK-MEL-5 melanoma 77.1% | UACC-62 melanoma 93.8% | LOX IMVI melanoma 90% | SK-MEL-28 melanoma 111%

CCOC(=O)OCC(=O)[C@@]1(O)CC[C@H]2[C@@H]3CCC4=CC(=O)CC[C@]4(C)[C@H]3[C@@H](O)C[C@@]21C
inactive: DU-145 prostate 101% | K-562 leukemia 111% | MALME-3M melanoma 75.7% | MDA-MB-231 breast 98.2% | RXF 393 renal 127% | SF-268 CNS 94% | SF-295 CNS 129% | SF-539 CNS 91.3% | UACC-257 melanoma 93.4% | M14 melanoma 90.7% | HCT-15 colon 105% | HT29 colon 103% | SNB-75 CNS 119% | SNB-19 CNS 96.4% | U251 CNS 103% | PC-3 prostate 92% | SK-MEL-5 melanoma 98.2% | UACC-62 melanoma 87.6% | LOX IMVI melanoma 89.8% | SK-MEL-28 melanoma 110%

C[C@H](C(=O)N[C@@H](Cc1ccc(-c2ccccc2)cc1)C(=O)NC1CC(C)(C)NC(C)(C)C1)c1ccc(-c2ccccc2)c(F)c1
inactive: SNB-75 CNS 13.3%
active: DU-145 prostate -89.3% | K-562 leukemia -53.7% | MALME-3M melanoma -77.4% | MDA-MB-231 breast -53.6% | RXF 393 renal -55.6% | SF-268 CNS -58.1% | SF-295 CNS -54.5% | SF-539 CNS -78.6% | UACC-257 melanoma -62.9% | M14 melanoma -79.2% | HCT-15 colon -75% | HT29 colon -61.2% | SNB-19 CNS -6.87% | U251 CNS -71% | PC-3 prostate -65.5% | SK-MEL-5 melanoma -93.1% | UACC-62 melanoma -43.9% | LOX IMVI melanoma -85.3% | SK-MEL-28 melanoma -77.7%

CCNCCCn1c2c(c3ccc(F)cc3c1=O)C(=O)c1cc(OC)cnc1-2
inactive: SNB-19 CNS 12.1%
active: DU-145 prostate -2.92% | K-562 leukemia 1.44% | MALME-3M melanoma -68.7% | MDA-MB-231 breast 3.91% | RXF 393 renal -80.8% | SF-268 CNS 1.76% | SF-295 CNS -21% | SF-539 CNS -25.7% | UACC-257 melanoma -20.4% | M14 melanoma -25.9% | HCT-15 colon 2.25% | HT29 colon -14.9% | SNB-75 CNS -18.2% | U251 CNS -25.8% | PC-3 prostate -3.56% | SK-MEL-5 melanoma -99.1% | UACC-62 melanoma -34.5% | LOX IMVI melanoma -64.9% | SK-MEL-28 melanoma 8.91%
